Most compounds without a hit are left out; they make up all but 2.4% or so of the library.
CHT PAM = allosteric activators of human choline transporter CHT; Q9GZV3; CHT-expressing cells, membrane potential dye, choline EC20; active compounds read high; LV-AA mutant CHT in HEK293 cells; B-score at 10 µM; 310,000 tested, 0.49% active; AID 488977;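 active = initial fluorescence not abnormally high and integrated response B-score, plate-corrected, over 3 SD above library mean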
CHT block = human CHT choline transport inhibition; 310,000 tested, 0.86% active; CHT-expressing cells, membrane potential dye, choline response; active compounds read low; Q9GZV3; B-score at 10 µM; AID 488975;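 active = B-score over 3 SD under the library average, and starting fluorescence ratio not unusually high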;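 also: choline stimulus applied at its EC90 after an EC20 pre-addition; B-score computed on integrated fluorescence ratio after choline addition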
TMEM16A act = activators or potentiators of mouse TMEM16A chloride channel; AID 623877; Q8BHY3; 340,000 tested, 0.3% active; HEK293 TMEM16A/YFP-H148Q/I152L, iodide quench fluorescence; active compounds read low; B-score at 10 µM;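 active = fluorescence-ratio B-score plate-corrected deviation score at least 3 library SD below zero, with starting fluorescence score within 5 deviations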;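 also: channel opened by trigger with iodide after compound preincubation; score built on the fluorescence ratio of max minus min over baseline; more negative score means more quench and so TMEM16A activation or potentiation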
Target sequence (Q8BHY3 whole entry, looked up): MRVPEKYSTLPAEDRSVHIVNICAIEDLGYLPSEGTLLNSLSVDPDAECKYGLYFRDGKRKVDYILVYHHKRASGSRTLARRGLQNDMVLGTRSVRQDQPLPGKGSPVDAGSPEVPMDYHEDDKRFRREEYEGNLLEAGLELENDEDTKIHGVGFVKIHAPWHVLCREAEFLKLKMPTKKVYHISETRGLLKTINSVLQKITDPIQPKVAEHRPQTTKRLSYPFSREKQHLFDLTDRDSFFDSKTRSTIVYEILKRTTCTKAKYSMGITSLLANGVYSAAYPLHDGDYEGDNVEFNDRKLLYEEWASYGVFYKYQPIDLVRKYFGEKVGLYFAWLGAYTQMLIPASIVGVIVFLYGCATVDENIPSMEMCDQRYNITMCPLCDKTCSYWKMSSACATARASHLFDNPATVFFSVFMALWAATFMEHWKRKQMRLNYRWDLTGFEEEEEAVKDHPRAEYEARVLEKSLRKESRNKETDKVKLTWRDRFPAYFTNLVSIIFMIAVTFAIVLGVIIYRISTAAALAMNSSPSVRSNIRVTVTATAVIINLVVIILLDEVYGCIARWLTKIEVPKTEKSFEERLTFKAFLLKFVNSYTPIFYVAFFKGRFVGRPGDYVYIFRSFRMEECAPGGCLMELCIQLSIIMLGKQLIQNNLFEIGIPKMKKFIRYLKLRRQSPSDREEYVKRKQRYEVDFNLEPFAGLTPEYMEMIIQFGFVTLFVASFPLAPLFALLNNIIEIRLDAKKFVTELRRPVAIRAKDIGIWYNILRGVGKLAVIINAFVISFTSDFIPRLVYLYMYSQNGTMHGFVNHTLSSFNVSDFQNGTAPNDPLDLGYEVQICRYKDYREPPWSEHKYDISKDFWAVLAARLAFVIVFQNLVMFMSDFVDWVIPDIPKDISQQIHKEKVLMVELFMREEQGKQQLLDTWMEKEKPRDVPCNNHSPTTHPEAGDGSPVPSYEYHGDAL
TMEM16A inh = inhibitors of mouse TMEM16A calcium-activated chloride channel; normalized B-score (activity score, 25-100; higher = stronger inhibition) at 10 µM; Q8BHY3; HEK293 TMEM16A/YFP iodide influx fluorescence, ionomycin; 310,000 tested, 1.2% active;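 active = ratio plate-corrected score three or more library SD toward inhibition, starting fluorescence score within five deviations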;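 also: score derived from kinetic fluorescence span divided by baseline fluorescence per well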
Each line names hits and unclear results; the compound was inactive in the other large screens.

COc1cccc(N2CCN(C(=O)CCC(=O)N3CCOc4ccc(C)cc43)CC2)c1	none
CCCCOc1ccc(S(=O)(=O)Nc2cc(OC)ccc2OC)cc1	TMEM16A inh 25
COc1ccc(CNC(=O)[C@H](C)N2C(=O)N3CCc4c([nH]c5ccccc45)[C@@]3(C)C2=O)cc1OC	TMEM16A act -13
CC(C)(C)c1cc(-c2csc(Nc3ccccc3)[n+]2Cc2ccc(C(=O)O)cc2)cc(C(C)(C)C)c1O	TMEM16A inh 100
CCOc1cc(CNCc2ccncc2)cc(Br)c1OCc1ccc(F)cc1	TMEM16A inh 100
C=CCN(C(=O)Cn1nnc2ccccc21)C(C(=O)NCCOC)c1ccc(OC)cc1OC (stereo not given)	TMEM16A act -6
CC(C)(C)c1ccc(C2=CC(c3ccccc3F)n3ncnc3N2)cc1 (stereo not given)	none
COc1ccc(NC(=O)c2cccc3c2C(=O)c2ccc(-c4cnc(OC)nc4)cc2S3(=O)=O)cc1	none (no result: CHT PAM, CHT block, TMEM16A inh)
CCCCC[n+]1ccn(-c2nc3ccccc3nc2[N-]S(=O)(=O)c2ccccc2)c1	none
COc1ccc(CC(=O)NNC(=O)CSc2ccc(C)cc2)cc1	TMEM16A act -7.1
O=S(=O)(c1ccc(Cl)cc1)N1CCC(O)(c2cccnc2)CC1	none
COc1ccc(NS(=O)(=O)c2cn(C)nc2C)cc1	none
O=C(NCCCn1ccnc1)/C(=C/c1ccccc1)NC(=O)c1ccccc1	none
Cc1ccc(SC/C(O)=C(\C#N)c2nc3ccccc3s2)cc1	TMEM16A inh 25
C/C(=N\Nc1ccc(Cl)c(C(=O)O)c1)c1ccc(N2CCOCC2)cc1	TMEM16A inh 25
Cc1cc(N2CCN(c3nc(-c4ccc([N+](=O)[O-])cc4)cs3)CC2)c2ccccc2n1	none
CCOC(=O)C1CCN(C(=O)C2CCN(S(=O)(=O)c3cccc4nsnc34)CC2)CC1	none
O=C(NCc1ccco1)c1nc(-c2ccc(F)cc2)no1	none
CNC[C@H](Cc1ccccc1)NC[C@@H](Cc1cccc2ccccc12)NCCc1ccc(C)cc1	TMEM16A inh 100
COc1cc(C)ccc1OCCOCCOc1c(C)cc(C)cc1Br	TMEM16A inh 100
COC(=O)c1cccc(CSc2nc3ccccc3[nH]2)c1	TMEM16A inh 25
Cn1cccc1C(=O)NC1CCCCCC1	none (no result: CHT PAM, CHT block, TMEM16A inh)
CCCc1cc(-c2nc(N)ncc2-c2csc(C)n2)c(O)cc1OC	none
O=C(N/N=C/c1cc([N+](=O)[O-])cc(Br)c1O)C12CC3CCC(CC(C3)C1)C2	TMEM16A inh 100
CC(=O)c1ccc(NC(=O)CN2c3cccc4cccc(c34)S2(=O)=O)cc1	TMEM16A act -4.7 (no result: CHT PAM, CHT block, TMEM16A inh)
O=C(NC1CC1)c1cccc(S(=O)(=O)Nc2ccccc2F)c1	TMEM16A act -4.9
Cc1ccc(NC(=O)CCc2c(C)nn(-c3ccc(N4CCCCC4)nn3)c2C)cc1	none
COc1ccccc1-n1cnc2cc(NCc3ccco3)ccc21	CHT PAM 13
c1ccc(CC2CCN(c3ncnc4sccc34)CC2)cc1	TMEM16A act -40 (no result: CHT PAM, CHT block, TMEM16A inh)
CC1CCCN(c2ccc3nc4ccccc4c(=O)n3n2)C1 (stereo not given)	none
CC(=O)c1c(C)[nH]c(C(=O)CSc2nnc(-c3ccccc3)n2Cc2ccc3c(c2)OCO3)c1C	none
Cc1ccc(SCC(=O)Nc2cc([N+](=O)[O-])ccc2O)cc1	TMEM16A inh 25
O=C(CSCc1ccc(Cl)cc1)Nc1cc([N+](=O)[O-])ccc1O	CHT block -8.1
O=C(NCc1cc2ccccc2[nH]1)c1ccccc1F	none
N#Cc1cccc(NC(=O)COC(=O)CCc2nc3ccccc3c(=O)[nH]2)c1	none
O=C(N/N=C/c1cccnc1)c1ccc([N+](=O)[O-])cc1	CHT PAM 6.82
O=C(Nc1ccc(Br)cc1)C1CC(c2c(F)cccc2Cl)=NO1 (stereo not given)	TMEM16A inh 25
COc1nc(N=C(N)N)nc2ccc(C)cc12	CHT PAM 7.4 (no result: TMEM16A act)
COc1ccc(/C=N/Nc2cc(C)nc3ccc(OC)cc23)c(OC)c1	TMEM16A inh 100
Cc1c(N2C(=O)/C(=C/c3ccc(N(C)C)cc3)N(C)C2=S)c(=O)n(-c2ccccc2)n1C	TMEM16A act -8 (no result: CHT PAM, CHT block, TMEM16A inh)
Cc1nnc(N2CCC(C(=O)NC3CCC(C)CC3)CC2)c2nn(-c3ccc(Cl)cc3)c(C)c12 (stereo not given)	TMEM16A inh 100
CCN(Cc1cc(=O)n2ccsc2n1)Cc1nc2cc(OC)c(OC)cc2c(=O)[nH]1	none
COC(=O)C1=C(Nc2ccccc2NS(=O)(=O)c2ccc(C(F)(F)F)cc2Cl)CSC1	TMEM16A inh 25
S=c1[nH]nc(Cc2cccc3ccccc23)n1-c1ccccc1	TMEM16A act -7.2

Screens from PubChem BioAssay.
